SMILES strings stand for the structures. The whole screen tested about 310,000 compounds, of which about 14,000 (4.5%) showed an effect of 50% or more. Effects have a minus sign here. What follows is part of a selection rich in strong results, with near analogues and random picks from the rest.
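Further: peak tail current of the secondary pulse compared with the same well before compound.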

The target of the assay is human ether-à-go-go-related gene (hERG) potassium channel (human, UniProt Q12809). The assay can be described thus: primary screen, population patch clamp on CHO cells stably expressing hERG; higher = less effect of the substance.
human ether-à-go-go-related gene (hERG) potassium channel, sequence (Q12809 whole entry, looked up): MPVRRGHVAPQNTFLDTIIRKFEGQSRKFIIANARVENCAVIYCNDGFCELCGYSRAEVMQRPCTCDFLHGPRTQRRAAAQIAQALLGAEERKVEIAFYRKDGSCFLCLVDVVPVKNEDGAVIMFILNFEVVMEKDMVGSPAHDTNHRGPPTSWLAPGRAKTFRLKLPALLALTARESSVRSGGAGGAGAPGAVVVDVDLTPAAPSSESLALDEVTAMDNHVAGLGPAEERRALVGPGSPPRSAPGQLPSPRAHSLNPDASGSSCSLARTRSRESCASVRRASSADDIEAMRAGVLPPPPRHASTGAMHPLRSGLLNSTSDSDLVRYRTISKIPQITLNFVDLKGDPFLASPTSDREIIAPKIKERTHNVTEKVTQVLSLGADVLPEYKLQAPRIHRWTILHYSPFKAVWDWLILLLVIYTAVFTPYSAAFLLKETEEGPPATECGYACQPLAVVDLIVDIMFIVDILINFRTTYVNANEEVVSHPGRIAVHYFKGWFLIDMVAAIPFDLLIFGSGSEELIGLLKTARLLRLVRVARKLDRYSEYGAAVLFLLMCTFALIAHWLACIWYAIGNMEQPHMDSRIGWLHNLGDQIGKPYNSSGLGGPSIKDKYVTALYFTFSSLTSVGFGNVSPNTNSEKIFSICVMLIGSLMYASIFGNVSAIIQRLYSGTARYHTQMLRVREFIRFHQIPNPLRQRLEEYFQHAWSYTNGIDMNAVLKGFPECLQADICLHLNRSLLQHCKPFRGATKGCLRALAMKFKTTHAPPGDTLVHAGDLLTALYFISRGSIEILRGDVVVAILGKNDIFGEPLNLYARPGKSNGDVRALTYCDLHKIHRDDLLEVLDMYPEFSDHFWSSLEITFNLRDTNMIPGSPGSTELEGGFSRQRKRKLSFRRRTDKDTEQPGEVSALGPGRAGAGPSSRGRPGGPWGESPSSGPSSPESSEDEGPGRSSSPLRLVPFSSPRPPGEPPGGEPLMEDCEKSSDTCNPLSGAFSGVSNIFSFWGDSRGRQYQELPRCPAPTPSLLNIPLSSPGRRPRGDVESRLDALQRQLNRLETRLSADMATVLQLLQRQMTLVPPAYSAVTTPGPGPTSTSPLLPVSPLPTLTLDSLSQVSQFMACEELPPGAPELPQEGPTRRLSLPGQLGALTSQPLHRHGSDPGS
As to `COc1ccc(CCN2CCCC(CN(C)C(=O)c3ccoc3C)C2)cc1` (centres unmarked), the “hERG current change (%, negative = inhibition) at 10uM” value is listed as 13.4%.
For the compound `Cc1ccc(CNC(=O)Cn2c([N+](=O)[O-])cnc2C)cc1`, the “hERG current change (%, negative = inhibition) at 10uM” value is 11.3%.
The same measure for `ClC1(Cl)CC1CSc1nnc(-c2ccncc2)o1` (centres unmarked): -16.3%.
For `O=c1cc(CN2CCN(S(=O)(=O)c3ccc4ccccc4c3)CC2)nc2sccn12`, the “hERG current change (%, negative = inhibition) at 10uM” value is reported as -25.2%.
To `C/C(=N\NC(=O)CN1CCN(Cc2ccccc2)CC1)c1ccncc1` belongs -35.8%; to `NC(=O)c1ccc(NC(=O)CSc2nnc(-c3cccnc3)n2Cc2ccco2)cc1`, 6.87%; to `Cc1cc(C)cc(NC(=O)Cn2nnc(C(=O)NCc3ccco3)c2N)c1`, 6.01%.
To `CC(C)(C)c1ccc(N2C(=N)SCC2=O)cc1` belongs -0.538%; to `CC(=O)Nc1ccccc1-c1nc2ccc(C(=O)N3CCN(c4cc(C)ccc4C)CC3)cc2[nH]c1=O`, -23.5%; to `COc1ccc(NC(=O)CN2CCN(C(=O)N3CCOCC3)CC2)cc1`, -14.2%.
The same measure for `O=C(NCc1ccccc1)C(C(=O)c1ccc(F)cc1)n1ccccc1=O` (centres unmarked): -0.0984%; for `COc1ccc(C(=O)Nc2ccnn2C2CCN(Cc3cn(C)nc3C)CC2)cc1`: 17.1%.
On to `N#CC1=C(N)OC2=C(C(=O)CC(c3ccco3)C2)C1c1ccc(OCc2c(F)cccc2Cl)cc1` (centres unmarked), for which the “hERG current change (%, negative = inhibition) at 10uM” value is reported as -1.84%.
The same measure for `O=[N+]([O-])c1cc(C(F)(F)F)ccc1Oc1cccnc1[N+](=O)[O-]`: -7.06%.
Consider `O=C(Nc1ccnn1C1CCN(CCCC2CCCC2)CC1)c1ccccc1Cl`, for which the “hERG current change (%, negative = inhibition) at 10uM” value is on record as -86.4%.
On to `Cc1ccccc1C(=O)c1cccn1CC(=O)NCCCc1ccccc1`, for which the “hERG current change (%, negative = inhibition) at 10uM” value is recorded as 9.69%.
The same measure for `CC(C(=O)OCC(=O)Nc1cccc(S(=O)(=O)N2CCOCC2)c1)N1C(=O)c2ccccc2C1=O` (centres unmarked): -58%; for `CCOC(=O)CSc1nc2ccccc2c(=O)n1C`: 10.1%; for `CN1CCN(CCNC(=O)c2ccc3nc(-c4ccc(F)cc4)c(-c4ccc(F)cc4)nc3c2)CC1`: -50.6%.
To `O=C(Nc1ccc(N2CCN(C(=O)c3ccco3)CC2)c(Cl)c1)c1cc2ccccc2o1` belongs -67.9%; to `N/C(CS(=O)(=O)c1ccc(F)cc1)=N\O`, 11.8%; to `Cc1ccc(C(=O)N2CCN(c3cnn(C)c(=O)c3Cl)CC2)cc1`, -31.1%.
To `COc1ccc2c(c1)nc(SCC(C)O)n2C` (centres unmarked) belongs 18%; to `COc1cc(C2CC(=O)N3CN(Cc4ccco4)CSC3=C2C#N)ccc1OCc1ccccc1` (centres unmarked), 15.1%.
Turning to `Cc1ccc2c(c1)sc1nc(=O)n(-c3ccc(Cl)cc3)c(=O)n12`, the “hERG current change (%, negative = inhibition) at 10uM” value is 6.6%.
To `CC(=O)n1cc([C@H]2C=C(C(=O)N3CCOCC3)O[C@@H](OCc3ccc(CO)cc3)C2)c2ccccc21` belongs -55.2%; to `c1ccc(-c2nc3ccccc3nc2N2CCOCC2)cc1`, -54.7%; to `CCCCN(CC)CCCNC(=O)c1cn(CC)c2ccc(S(=O)(=O)N3CCc4ccccc4C3)cc2c1=O`, -74.9%.
Regarding `CC(=O)NC(NC(=S)Nc1ccc(N=Nc2ccccc2)cc1)C(Cl)(Cl)Cl` (centres unmarked), the “hERG current change (%, negative = inhibition) at 10uM” value stood at 19.6%.
To `O=C(c1ccc(CN2CCOCC2)cc1)N1CCC(Cc2ccccc2)CC1` belongs -3.35%; to `CN1CCN(S(=O)(=O)c2ccc(NC(=O)COc3ccccc3Cl)cc2)CC1`, 20.1%.
To `Cc1cccc(Nc2ccc(C(=O)N3CCOCC3)cn2)c1` belongs 10.7%.
As to `O=C(C(=O)N1CCOCC1)c1cn(Cc2ccc(F)cc2)c2ccccc12`, the “hERG current change (%, negative = inhibition) at 10uM” value was -32%.
The same measure for `CC(C)Sc1cc(N2CCOCC2)nc(-c2ccccc2)n1`: 2.76%; for `O=C(CCC1=NS(=O)(=O)c2ccccc2N1)NC1CCCCCCC1`: 2.57%.
Consider `CC(=O)NC(CC(=O)Nc1nccs1)c1ccccc1.O=C(O)C(=O)O` (centres unmarked), for which the “hERG current change (%, negative = inhibition) at 10uM” value was 1.49%.
To `Nc1ccc2c(c1)nnn2-c1ccccc1` belongs -7.35%; to `COc1ccc(OC)c(S(=O)(=O)Nc2ccc3c(c2)n(C)c(=O)n3C)c1`, 1.61%; to `COc1ccc(CCNC(=O)COC(=O)C2CCCCC2)cc1`, 7.11%.
The same measure for `N#Cc1nc(Cc2cccc3ccccc23)oc1NCCCn1ccnc1`: -71%; for `O=C(Nc1cccnc1)c1ccc(N2CCOCC2)c([N+](=O)[O-])c1`: 21.7%.
`COc1ccc(C(=O)N(C)Cc2cnn(Cc3ccccc3)c2)cc1S(=O)(=O)N1CCOCC1`: the “hERG current change (%, negative = inhibition) at 10uM” value is reported as -27%.
To `COCCOC(=O)c1c(C)oc2ccc(O)c(CN3CCC(C)CC3)c12` belongs -29.8%; to `O=C(NCc1cccc(Br)c1)C1CC2Cn3c(nc4ccccc43)C2N1Cc1ccccc1` (centres unmarked), -74.2%; to `COc1ccc(OCC(O)CN2CCN(c3ccc(Cl)cc3)CC2)cc1` (centres unmarked), -30.7%.
To `COc1cc(CN2CCN(CCCc3ccccc3)CC2CCO)cc(OC)c1` (centres unmarked) belongs -71.1%; to `CCCCN1C(=O)/C(=C/c2ccc(N(C)C)cc2)C(=O)N(Cc2ccco2)C1=O`, 7.86%.
In the case of `CCN(Cc1ccncc1)Cc1cn[nH]c1-c1ccc(OC)cc1F`, the “hERG current change (%, negative = inhibition) at 10uM” value is -3.13%.
The same measure for `O=C(c1cc(Cl)ccc1[N+](=O)[O-])n1cnc2ccccc21`: -11.9%; for `Cl.O=C(CN1CCN(C2CCCCC2)CC1)Nc1ccccc1N1CCCCC1`: -66.2%.
`CCN(CC)CCCN(C(=O)c1ccccc1C)c1nc(-c2ccc(OC)cc2)cs1`: the “hERG current change (%, negative = inhibition) at 10uM” value was -55.5%.
To `COc1cccc(C(=O)NC2CCSC2=O)c1` (centres unmarked) belongs 23.8%; to `O=C1N(Cc2cccnc2)C[C@@H]2C[C@@H](c3ccc4nsnc4c3)N3CCC[C@@]123`, -11.3%; to `O=C(/C=C/c1cccs1)NC(=S)Nc1ccc(C(=O)O)cc1`, 6.78%.
On to `c1ccc(-c2nc(N3CCCC3)nc3ccccc23)cc1`, for which the “hERG current change (%, negative = inhibition) at 10uM” value is 8.87%.
As to `CCCn1c(NC(=O)c2cccc(S(=O)(=O)N3CCCC3)c2)nc2ccccc21`, the “hERG current change (%, negative = inhibition) at 10uM” value is reported as -28.8%.

These data come from article PMC4336329 (PLoS ONE, 2015).
